# Compound activity as filed in PubChem BioAssay.
# A selection: hits, their analogues and other compounds. The true share with any hit is near 2.2%.
# LDHA inh: qHTS assay for inhibitors of human lactate dehydrogenase; L-lactate dehydrogenase A chain (Homo sapiens), P00338; purified LDHA, NADH/diaphorase-resazurin fluorescence; active compounds read low; activity change, % (values are at about 110 or 230 µM); 480,000 tested, 0.15% active; in the data active = activity change below about -30%; inconclusive = mostly about -25% to -30%
#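 Remaining NADH was detected by diaphorase (0.133 mg/mL) converting 37 µM resazurin to fluorescent resorufin, read at 0 and 20 minutes. The preceding 5-minute room-temperature reaction used 2 nM LDHA, 0.2 mM sodium pyruvate and 0.06 mM NADH at pH 7.4.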
# HepG2 viability: qHTS for Inhibitors of TGF-b: Cytotox Counterscreen; HepG2 CAGA-GFP viability, ATP luminescence, 18 h; Potency, µM (highest dose often 46.1 µM), most hits filed as cytotoxic; 410,000 tested, 0.76% active
#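 CellTiter-Glo luminescence gave cytotoxicity after 18 hours at 37 degrees C. The cells were HepG2 CAGA-GFP in 1% FBS DMEM, stimulated with 500 pg/mL TGF-beta after compound addition. %Activity was normalised to no-cell wells (complete cell-killing) and DMSO (no toxicity), and curves were fitted and classified.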
# mIDH1 inhibitor: qHTS for Inhibitors of mutant isocitrate dehydrogenase 1 (IDH1): qHTS | Potency, µM (doses to about 76.6 µM), usual class: inhibitors | 390,000 tested, 0.093% active | Isocitrate dehydrogenase [NADP] cytoplasmic (Homo sapiens), O75874 | IDH1-R132H enzyme, NADPH consumption, diaphorase/resazurin fluorescence; note: nearly all actives have a fitted effect of over 65% in size
# Target sequence (O75874 whole entry R132H, stated change not applied): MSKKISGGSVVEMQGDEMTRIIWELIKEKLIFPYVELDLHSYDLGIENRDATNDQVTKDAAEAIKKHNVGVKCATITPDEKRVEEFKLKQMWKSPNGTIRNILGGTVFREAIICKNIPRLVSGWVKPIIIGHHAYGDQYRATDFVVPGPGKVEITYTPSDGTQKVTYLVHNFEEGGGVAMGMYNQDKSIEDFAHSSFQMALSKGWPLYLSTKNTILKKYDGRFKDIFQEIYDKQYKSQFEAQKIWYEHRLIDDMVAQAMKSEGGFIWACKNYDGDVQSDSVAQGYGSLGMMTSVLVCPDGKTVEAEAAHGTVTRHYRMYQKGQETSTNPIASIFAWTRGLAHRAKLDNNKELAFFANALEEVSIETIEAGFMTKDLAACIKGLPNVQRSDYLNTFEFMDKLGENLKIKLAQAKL
#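 IDH1-R132H (0.5 ug/mL dispensed) in pH 7.5 Tris buffer was preincubated 30 min with compound, then given a substrate mix of 0.016 mM NADPH and 2 mM alpha-KG for 80 min at room temperature; remaining NADPH was read by diaphorase/resazurin fluorescence.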
# TGFb SMAD3 inh: qHTS for Inhibitors of TGF-b. HepG2 CAGA-GFP TGF-b/SMAD3 reporter, GFP fluorescence, 18 h; TGF-beta stimulated, 500 pg/mL final. Potency, µM (top dose mostly 46.1 µM), actives largely listed as inhibitors. AID 588855, 2011. 410,000 tested, 1.2% active; note: nearly all actives have a fitted effect of over 65% in size
#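 Cell-based qHTS in HEPG2 carrying a CAGA-GFP Smad reporter; compounds added before 500 pg/mL final TGF-beta, 18 h incubation at 37 degrees C, GFP fluorescence quantified per cell by imaging cytometry.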
# ATXN viability: Viability Counterscreen for Primary qHTS for Inhibitors of ATXN expression | S2 cells (HEK-293 line with an ATXN2-luciferase reporter) viability, CellTiter-Fluor protease fluorescence, 24 h | Potency, µM (top dose mostly 56.7 µM), usual class: cytotoxic | 400,000 tested, 0.49% active; note: nearly all actives have a fitted effect of over 40% in size
# ATXN2 expr inh: Primary qHTS for Inhibitors of ATXN expression; Potency, µM (titrated, usually from 57 µM), hits mostly inhibitors; AID 1745845, 2022; 360,000 tested, 0.72% active; HEK-293 ATXN2-luciferase reporter, luminescence, 24 h; note: nearly all actives have a fitted effect of over 55% in size
#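 ATXN2-luciferase reporter cells (luciferase flanked by upstream and downstream ATXN2 gene portions) were treated 24 h at 37 °C with compounds at up to 57 uM. SteadyGlo luminescence gave expression; GF-AFC fluorescence gave viability.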
# Hits are given with their value; - = inactive; ? = inconclusive; . = no result shown; [ ] = another dose, or the depositor's remark. Unless noted, calls come from the whole dose curve; as a rule, active = well fitted curve in the direction sought with a large enough effect; inconclusive = small, poorly fitted or top-dose-only effect, or another doubt; inactive = no such curve, though single readings can be large; an effect the other way counts as inactive or inconclusive.
SMILES,LDHA inh,HepG2 viability,mIDH1 inhibitor,TGFb SMAD3 inh,ATXN viability,ATXN2 expr inh
Cc1ccc(C)c(OCCn2c(C3CC(=O)N(Cc4ccc(F)cc4)C3)nc3ccccc32)c1 (centres undefined),-,-,-,12.6µM,.,?
CC(=O)Nc1cccc(S(=O)(=O)N2CCN(S(=O)(=O)c3c(F)cccc3F)CC2)c1,-,.,.,.,.,.
Oc1ccc(-c2csc(Nc3ccc4c(c3)OCO4)n2)c(O)c1,-,-,?,?,?,-
N#CNC(=Nc1cccc(F)c1)SCc1ccccc1F,-,11.2µM,-,?,?,.
COc1ccc(-c2csc(N(CCCN(C)C)C(=O)c3ccccc3Cl)n2)cc1,-,-,-,?,-,?
CC(C)c1ccc(NS(=O)(=O)c2ccc3[nH]cc(C(=O)NC4CCCCC4)c(=O)c3c2)cc1,-,-,-,?,.,.
COc1ccccc1N(C(=O)CCl)c1cn(C(C)=O)c2ccccc12,-,11µM,-,11µM,6.3µM,.
O=c1oc2ccccc2cc1-c1csc(Cc2nc(-c3ccc(Br)cc3)cs2)n1,-,-,-,-,?,-
O=C1c2cccc(NCCNCCO)c2C(=O)c2cccc(NCCNCCO)c21,-,-,-,?,18µM,4.5µM
CC(CCc1ccc(O)cc1)NC(c1ccccc1)c1ccc(Cl)cc1 (centres undefined),-,11.2µM,-,?,?,?
COCCn1c(C)cc(C2=NNC(=NC3CC3)SC2)c1C,-,10µM,-,-,?,0.21µM
Brc1cccc[n+]1C/C=C/C[n+]1ccccc1Br,-,-,.,-,.,.
CCC1Oc2ccc(C)cc2N(CC(=O)N(Cc2ccc(C)o2)C2CC(C)(C)NC(C)(C)C2)C1=O (centres undefined),-,12.6µM,-,?,?,?
Cn1cc(-c2cnn3c(N)c(Br)c([C@H]4CCCNC4)nc23)cn1,.,.,.,.,.,0.39µM
S=C(Nc1ccccc1)c1ccccn1,-,-,-,11µM,?,-
Cn1c(=O)cc(OCCCC(=O)NCc2ccccn2)c2ccccc21,-,-,-,-,-,-
Cn1ccnc1-c1nc2ccccc2[nH]c1=O,-,-,-,-,-,-
CC(C)C1N=C(c2ccc3c(c2)OCO3)CC(c2ccccc2O)N1 (centres undefined),-,-,-,?,28µM,?
COc1cccc(Cc2nc3ccccc3nc2SCC(=O)N2CCCCC2C)c1 (centres undefined),-,-,-,11µM,?,?
CC(NC1CCCC1)C(=O)Nc1ccccc1-c1ccccc1 (centres undefined),-,-,-,-,-,-
COc1ccccc1NC(=O)CSc1nnc(CSc2nc(C)cc(C)n2)o1,-,-,-,-,-,-[11.3 µM]
CCOC(=O)c1c(NC(=O)c2ccc(S(=O)(=O)N(CCOC)CCOC)cc2)sc2c1CC(C)(C)NC2(C)C,-,-,-,11µM,.,.
Oc1ccccc1-c1nc2cnccn2c1Nc1ccc(Cl)cc1,-,-,-,6.3µM,?,?
Cc1cc(C)n(CC(=O)N2CCCC(N3CCN(c4ccccc4C)CC3)C2)n1 (centres undefined),-,-,-,-,-,-
Cc1ccc(NC(=S)N2CCC(NC(=O)C3CCCCC3)CC2)cc1C,-,-,-,-,-,-
COc1ccc(NC(=O)CN(CC(=O)Nc2ccc(OC)cc2)C(C)(C)CO)cc1,-,-,-,-,-,-
CCC(C)c1ccc(C(C)NC(=S)NCc2ccc(F)cc2)cc1 (centres undefined),-,-,-,18µM,-,?
Clc1ccc(SCc2csc(N3CCOCC3)n2)cc1,-,-,-,?,.,-
